Among all 410,000 compounds or so, about 6,400 (1.6%) were called active. Roughly 20% stayed inconclusive and do not appear here. The call rests on the fitted dose curve; in most records, active means well fitted inhibition curve with a large enough effect; inconclusive means small, poorly fitted or top-dose-only effect; inactive means no such curve, though single readings can be large or run the other way. This excerpt belongs to a sample that is enriched for actives.
Target: Glucagon-like peptide 1 receptor (Homo sapiens) (UniProt P43220)
Experiment: qHTS of GLP-1 Receptor Inverse Agonists (Inhibition Mode); further: nearly all actives have a fitted effect of over 55% in size
Details: HEK293 GLP-1R CRE-luciferase, luminescence, 24 h, GLP-1R form is constitutively active; series mostly up to 38.3 µM; activity change, negative = inhibition: at the top concentration
Outline: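 Inverse agonists were sought by their lowering of basal cAMP reporter luciferase output in HEK293 cells stably carrying constitutively active human GLP-1R, after 24 h compound treatment.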
On the % scale 0 is the no-effect control and ±100 the full control effect; potency means the concentration at half of the fitted maximal effect.

Glucagon-like peptide 1 receptor (Homo sapiens), sequence (P43220 whole entry, looked up): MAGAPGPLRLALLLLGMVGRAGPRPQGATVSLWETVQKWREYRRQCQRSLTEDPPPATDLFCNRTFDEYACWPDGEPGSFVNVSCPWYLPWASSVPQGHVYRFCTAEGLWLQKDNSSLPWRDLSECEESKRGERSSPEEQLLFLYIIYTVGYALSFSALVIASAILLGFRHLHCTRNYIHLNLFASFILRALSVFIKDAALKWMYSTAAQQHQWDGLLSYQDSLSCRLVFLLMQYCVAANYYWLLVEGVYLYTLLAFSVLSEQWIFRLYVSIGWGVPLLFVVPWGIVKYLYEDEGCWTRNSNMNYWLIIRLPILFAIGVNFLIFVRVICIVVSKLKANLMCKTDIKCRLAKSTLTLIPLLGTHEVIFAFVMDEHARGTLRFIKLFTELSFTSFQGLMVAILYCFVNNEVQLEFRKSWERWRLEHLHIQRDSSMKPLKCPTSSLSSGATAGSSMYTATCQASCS

Compound | activity change, negative = inhibition | Potency
OC(COc1ccc2c(c1)CCC2)CN1CCN(c2cccc(Cl)c2)CC1 (stereo unspecified) |  | 10 µM (active)
CCOC(=O)C1(C)CCCN(C(=O)c2cccc(Cl)c2)C1 (stereo unspecified) | -4.19% (inactive) | 
C#CC(C)(CC)NC(=O)Cn1nnc(-c2ccc(OCc3c(F)cccc3Cl)cc2)n1 (stereo unspecified) |  | 3.16 µM (active)
C=C(Br)Cn1c(CCCC)nc2ccccc21 |  | 2.82 µM (active)
CCn1c(-c2cccnc2Cl)nc2cc(C)c(C)cc21 | -15.5% (inactive) | 
Oc1ccc2nc(Cc3ccccc3)[nH]c2c1 | 7.71% (inactive) | 
O=C(/C=C/[C@H]1O[C@@H](n2ccc(=O)[nH]c2=O)[C@H](O)[C@@H]1O)NCc1ccccn1 | 1.39% (inactive) | 
CCCCc1ccc(S(=O)(=O)NC(=O)C2(C)CCN2C(=O)c2c(C)noc2C)cc1 (stereo unspecified) | 20.7% (inactive) | 
Nc1[nH]c(C(=O)c2ccccc2)c(-c2ccncc2)c1C(=O)NCc1cccc2ccccc12 | -23.5% (inactive) | 
CCC(=O)c1ccc(OCC(=O)N(CC)CC2COc3ccccc3O2)cc1 (stereo unspecified) | -21.6% (inactive) | 
Cc1nc(C(F)(F)F)ccc1C(=O)N1CCC1(C)C(=O)NS(=O)(=O)c1ccc(F)cc1F (stereo unspecified) | 4.33% (inactive) | 
O=C(CSc1nc(Nc2ccccc2)nc(N2CCOCC2)n1)Nc1cc(Cl)ccc1O |  | 5.62 µM (active)
Cc1sc2ncnc(N3CCC(C(=O)Nc4nc5ccc(Cl)cc5s4)CC3)c2c1C | 12.3% (inactive) | 
CC1=C(C(=O)N(C)C)CC(CC(=O)NCCc2ccccn2)C(=O)N1CCC1=CCCCC1 (stereo unspecified) | 20.9% (inactive) | 
COc1cc(SC)ccc1C(=O)Nc1nc(C)cs1 |  | 1.12 µM (active)
Cc1ccc(CN(Cc2cccnc2)C(=S)Nc2cc(Cl)ccc2C)cc1 |  | 10 µM (active)
C[C@H]1NS(=O)(=O)c2cc(Cl)ccc2O[C@@H]1c1ccccc1 | -13.6% (inactive) | 
COc1cccc(CNc2nc(C(F)(F)F)nc3ccccc23)c1 |  | 10 µM (active)
COc1ccc(C(C)(NC(C)=O)c2nc(-c3ccc(S(C)(=O)=O)cc3)cs2)cc1 (stereo unspecified) | -9.28% (inactive) | 
Cc1ccccc1N1CCN(Cc2nc(Cc3ccccc3F)no2)CC1 |  | 11.2 µM (active)
CCN1CCCC1CNC(=O)c1cc2c(=O)n(C)c3ccccc3c2n1C (stereo unspecified) | 2.81% (inactive) | 
COc1ccc(NC(=O)c2sc(=O)n(Cc3ccc(S(=O)(=O)N(C)C)cc3)c2C)cc1 | 15.2% (inactive) | 
O=C(NCCCN1CCN(c2ccc(F)cc2)CC1)Nc1ccc([N+](=O)[O-])cc1 |  | 11.2 µM (active)
O=S1(=O)CCN(C2CCCCCCCCCCC2)CC1 | 11.9% (inactive) | 

Compound | activity change, negative = inhibition | Potency
C[C@H](O)[C@@H]1C(=O)N2CCc3c([nH]c4ccccc34)[C@@H]2C[C@@H]1N(C)C(=O)Nc1ccc(F)cc1 | -27.5% (inactive) | 
CCc1cccc(CC)c1N1C(=O)CC(Sc2ccccc2N)C1=O (stereo unspecified) | -11.6% (inactive) | 
O=C(OCc1cn([C@H]2C[C@H](c3ccccc3)N(C(=O)c3cccs3)C[C@@H]2O)nn1)c1ccccc1 | -9.16% (inactive) | 
CCOc1cccc(C(=O)Nc2nnc(-c3cccs3)s2)c1 | 25.6% (inactive) | 
Cc1nc(C(F)(F)F)ccc1C(=O)N1CCC1(C)C(=O)NS(=O)(=O)c1ccccc1Cl (stereo unspecified) | 15.1% (inactive) | 
COc1ccccc1NC(=O)C(CC(=O)O)Cc1cc(C)cc(C)c1 (stereo unspecified) | -6.79% (inactive) | 
CC1=C(C(=O)N2CCOCC2)CC(CC(=O)NCc2cccs2)C(=O)N1CCCN1CCCC1=O (stereo unspecified) | 8.47% (inactive) | 
Cc1ccccc1S(=O)(=O)NC(=O)C1(C)CCN1C(=O)Cc1ccc(Cl)cc1Cl (stereo unspecified) | -6.45% (inactive) | 
N#C/C(=C\c1ccc(-c2cccc([N+](=O)[O-])c2)o1)C(=O)NCCN1CCOCC1 | 31.2% [at 7.66 µM] (inactive) | 
Cc1ccc(CN(CC(=O)NC2CCCCC2)C(=O)c2csnn2)cc1 | -22.4% (inactive) | 
Cc1ccc(S(=O)(=O)N[C@H](CO)C(C)C)cc1 | 16.6% (inactive) | 
O=S1(=O)CC(N2CCSCC2)CN1Cc1cn(Cc2cccc(Cl)c2)nn1 (stereo unspecified) | 6.48% (inactive) | 
C/C(=N/NC(=O)c1ccncc1)c1ccc2c(c1)OCO2 | 40.5% (inactive) | 
CC12c3ccccc3C(c3ccccc31)C1C(=O)N(Cc3cccnc3)C(=O)C12 (stereo unspecified) |  | 8.91 µM (active)
CCOc1ccc(C(=O)Nc2ccc3nc4c(c(Nc5ccccc5OC)c3c2)CCCC4)cc1 | -16.8% (inactive) | 
NS(=O)(=O)c1ccc(CNC(=O)c2cccc(S(=O)(=O)N3CCc4ccccc43)c2)cc1 | -4.07% (inactive) | 
Cc1cc(C)c2sc(NC(=O)c3ccc(S(=O)(=O)N4CCCC4)cc3)nc2c1 | 9.8% (inactive) | 
COc1ccccc1C(=O)NC(=S)Nc1ccc(N2CCOCC2)cc1 | -5.24% (inactive) | 
CC(C)CN1C(=O)CN(S(C)(=O)=O)CC1(C)C(=O)NCc1ccccc1 (stereo unspecified) | 18.3% (inactive) | 
Cc1nc2ccccc2c(=O)n1NC(=O)c1ccccc1 | -2.48% (inactive) | 
Cc1ccc(-c2cnc(C3CC3)o2)cc1S(=O)(=O)Nc1cccc(C)c1C | -11% (inactive) | 
Cc1cc(N)n(-c2ccc(S(=O)(=O)N3CCCC3)cc2[N+](=O)[O-])n1 | 19.4% (inactive) | 
NS(=O)(=O)c1ccc(CCNC(=O)c2ccc(Cl)c(S(=O)(=O)N3CCCCCC3)c2)cc1 | -24.7% (inactive) | 
CCN1CCN(CCNC(=O)c2ccc3c(c2)NC(=O)/C(=C\c2cccc(Cl)c2)S3)CC1 | -23.7% (inactive) | 

Compound | activity change, negative = inhibition | Potency
O=C(NCc1ccccc1Cl)c1csc([C@@H]2O[C@H](CO)[C@@H](O)[C@H]2O)n1 | -16.2% (inactive) | 
Cc1ccc(-c2noc(CC(c3ccccc3)c3ccccc3)n2)cc1 |  | 5.62 µM (active)
CCC(=O)NC(=S)Nc1ccc(NC(=O)c2ccco2)c(Cl)c1 | 56.6% (inactive) | 
c1ccc2c(CCN3CCNC[C@H]3Cc3cccc4ccccc34)cccc2c1 | -11.6% (inactive) | 
Cc1ccc(-n2ncc3c2ncn2nc(-c4ccco4)nc32)c(C)c1 | 7.56% (inactive) | 
COCCn1c(SCC(=O)Nc2ccc(F)cc2F)nc2c(c1=O)SCC2 | 14.7% (inactive) | 
COc1ccc(OC)c(NC(=O)C2CCCN2S(=O)(=O)c2ccc3c(c2)CC(C)N3C(C)=O)c1 (stereo unspecified) | 52.3% (inactive) | 
CCN(CC)CCCNC(=O)c1c(O)c2cc(F)cc3c2n(c1=O)C(C)CC3 (stereo unspecified) |  | 7.94 µM (active)
Cc1ccc(NC(=O)CN2C(=O)C(c3ccc(F)cc3)=NC23CCCCCC3)c(C)c1 | -6.38% (inactive) | 
C[C@H](CO)N1C[C@H](C)[C@@H](CN(C)S(=O)(=O)c2ccc(Oc3ccccc3)cc2)OCc2cn(nn2)CCCC1=O | 30.7% (inactive) | 
Cc1ccc(C(=O)NC(C)C(c2cccs2)N2CCOCC2)cc1C (stereo unspecified) | -10.4% (inactive) | 
O=C(c1cccs1)N1CCN(Cc2ccc3c(c2)OCO3)CC1 | -17.2% (inactive) | 
CC(C)(C)c1ccc(CN2C(=O)c3ccccc3S2(=O)=O)cc1 |  | 10 µM (active)
O=C1c2ccccc2C(=O)c2c1cccc2N1CCN(CCO)CC1 | 0% (inactive) | 
COCCNC(=O)c1cc2c(Br)ccc(Br)c2nc1N | 3.82% (inactive) | 
O=C(NCc1ccc(F)cc1)c1cc(C2CCCCN2C(=O)c2ccccn2)on1 (stereo unspecified) | 11.6% (inactive) | 
O=C1OCCN1C(=O)[C@H]1[C@H](c2ccc(Cl)cc2)C(c2cccc(Cl)c2)=NN1c1ccc(Br)cc1 |  | 7.94 µM (active)
Nc1ncnc2c1ncn2[C@@H]1O[C@H](C(=O)N2CCSC2)[C@@H](O)[C@H]1O | 0.629% (inactive) | 
O=C(NCCCN1CCN(c2cccc(Cl)c2)CC1)c1nnc(Cc2ccc(F)cc2Cl)o1 |  | 12.6 µM (active)
Cc1ccccc1S(=O)(=O)N1[C@@H](c2cccc(Cl)c2)C(C(=O)OC(C)(C)C)=CC[C@H]1c1ccc(Cl)cc1 | 26% (inactive) | 
CC(=O)Nc1cc(-c2ccc(N3CCN(C)CC3)cc2)cn2c(-c3cccc(C(=O)N(C)C)c3)cnc12 | 14.6% (inactive) | 
COc1ccc(CN2CCC(C)(Oc3cccc(F)c3)C2)c2ccccc12 (stereo unspecified) |  | 11.2 µM (active)
CCOC(=O)C1=C(C)Nc2nc3ccccc3n2C1c1cccs1 (stereo unspecified) | -7.21% (inactive) | 
COc1ccc(C(O)c2nc(-c3ccc(OC)nc3)cs2)cc1 (stereo unspecified) | -6.1% (inactive) | 

Compound | activity change, negative = inhibition | Potency
O=C(Nc1ccc(F)cc1)C(CCc1ccccc1)N1CCN(CC(=O)N2CCCC2)CC1 (stereo unspecified) | 15.1% (inactive) | 
CC1CCc2sc(C(=O)NCC(c3ccco3)N3CCCCC3)cc2C1 (stereo unspecified) |  | 8.91 µM (active)
Nc1cc(=O)c2[nH]cnc2[nH]1 | 2.06% (inactive) | 
O=C1NC[C@H](Cc2ccc(O)cc2)N(C[C@H]2CCCN2C[C@H](Cc2ccccc2)N2C[C@H](Cc3ccccc3)N(CCc3ccccc3)C(=O)C2=O)C1=O | 9.65% (inactive) | 
c1ccc(Cc2c(-c3ccco3)nc3c4ccccc4ccn23)cc1 | -57% (inactive) | 
CCOC(=O)C1(CCOc2ccccc2)CCN(C(=O)c2cncs2)CC1 | 9.36% (inactive) | 
O=C(NCc1cccc(C(F)(F)F)c1)c1ccc2sc(COCCO)nc2c1 | -3.62% (inactive) | 
O=C(NCC(F)(F)F)c1ccc(S(=O)(=O)NCCc2ccc3c(c2)OCCO3)cc1 | -6.37% (inactive) | 
Cc1ccc([C@H]2C[C@H](O)[C@@H](n3cc(COC(=O)c4ccccc4)nn3)CN2CC2CCCCC2)cc1 | 1.35% (inactive) | 
O=C(O)C1=C(C(=O)O)C2CCC1C2 | -13.1% (inactive) | 
CCN(CC)CCNC(=O)Cn1cnc2sc(C)c(S(=O)(=O)N3CCOCC3)c2c1=O | -21.3% (inactive) | 
COC(=O)[C@]12CCCCC=C1N(Cc1ccco1)C(=O)[C@H](CC(=O)NCC1CCCCC1)C2 | -13% (inactive) | 
Cn1c(S(=O)(=O)O)nc2ccccc21 | 10.8% (inactive) | 
Cc1c(C)n(Cc2ccc(Cl)cc2)c2ccc(C(=O)NCCCN3CCOCC3)cc12 |  | 1.12 µM (active)
COc1ccc(CCNC(=O)Nc2ccc3c(c2)c(=O)n(C)n3C)cc1OC | 8% (inactive) | 
COc1cccc(C2c3[nH]c4ccccc4c3CCN2Cc2cccc(C)n2)c1 (stereo unspecified) |  | 11.2 µM (active)
CN(C)CCCNC(=S)N1CCC(c2nc3ccccc3[nH]2)CC1 | 14.6% (inactive) | 
CCOc1ccc(CN2CCCN(C)CC2)cc1 | -20.5% (inactive) | 
Cn1nc(N)c2ncc(C(Cl)(Cl)Cl)nc21 | 26.9% (inactive) | 
COc1cccc(NC(=O)CN(C)C(=O)/C=C/c2cc(OC)ccc2OC)c1 | 8.88% (inactive) | 
COc1cc(OC)c(C(=O)OCC(=O)N2CC(=O)Nc3ccccc32)cc1OC | 19.5% (inactive) | 
CCCCN(CC)CCCNC(=O)CS(=O)(=O)Cc1nc(-c2cccc(OC)c2)oc1C | 0% (inactive) | 
CCCCN(C=O)c1c(CC)nc2c(OCc3ccccc3C(=O)OC)cccn12 | -20.9% (inactive) | 
CCOc1cc(/C=N/NC(=O)c2c(C)nc3ccc(Cl)cn23)ccc1O | 1.83% (inactive) | 

— PubChem BioAssay AID624417 (National Center for Advancing Translational Sciences (NCATS), 2012)
